Seven compounds from PubChem BioAssay (NCI) can be followed below.

About 83,000 compounds went through this panel and 20% of them were active in at least one assay; those are over-represented in the sample as a whole.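 The endpoint reported here, percent growth, reads 100 for growth as untreated, 0 for no net growth and -100 for all cells dead.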 Unmarked numbers belong to inactive results. The source made the active and inactive calls. How the source made its calls: active means growth percent below 10; inactive means the rest.

Test systems include HCT-15 colon; HT29 colon; SNB-75 CNS; SNB-19 CNS; U251 CNS; PC-3 prostate; SK-MEL-5 melanoma; UACC-62 melanoma; LOX IMVI melanoma; SK-MEL-28 melanoma; SK-MEL-2 melanoma; EKVX NSCLC; SN12C renal; UO-31 renal; TK-10 renal; ACHN renal; A498 renal; CCRF-CEM leukemia; MOLT-4 leukemia; SR leukemia.
Common to all, as to assay: NCI-60 one-dose screen, 48 h (100 = growth as untreated, 0 = no growth, -100 = all killed)
Common to all, as to settings: 10 µM unless noted

`c1ccc(-c2cn3ccnc3c(-c3ccc4c(c3)ncn4C3CCCCC3)n2)cc1`: the growth was 80.9% in the experiment on HCT-15 colon; 90.8% in the experiment on HT29 colon; 94.4% in the experiment on SNB-75 CNS; 98.3% in the experiment on SNB-19 CNS; 95.6% in the experiment with U251 CNS; 86.5% in the experiment on PC-3 prostate. In addition, the growth in the experiment on SK-MEL-5 melanoma was 94.3%; in the experiment with UACC-62 melanoma it was 98%; in the experiment on LOX IMVI melanoma it was 95.1%; in the experiment on SK-MEL-28 melanoma it was 111%; with SK-MEL-2 melanoma, 106%; in the experiment on EKVX NSCLC, 97.5%. Moreover, the growth with SN12C renal was 95.2%; in the experiment on UO-31 renal, 79.1%; in the experiment with TK-10 renal, 106%; in the experiment on ACHN renal, 104%; in the experiment with A498 renal, 106%; in the experiment on CCRF-CEM leukemia it was 88.3%. The growth was 60.3% in the experiment on MOLT-4 leukemia and 55.4% in the experiment on SR leukemia.
On to `COc1ccc2[nH]c(=O)c(/C=C/C(=O)/C=C/c3ccc(O)c(OC)c3)cc2c1`, for which the growth with HCT-15 colon was 2.08% (active); in the experiment with HT29 colon, -38.7% (active); in the experiment on SNB-75 CNS it was 59.8%; in the experiment on SNB-19 CNS, 36.3%; with U251 CNS it was -13% (active); in the experiment on PC-3 prostate it was 9.53% (active). In addition, the growth was 9.36% (active) with SK-MEL-5 melanoma; 10.8% in the experiment on UACC-62 melanoma; -36% (active) in the experiment with LOX IMVI melanoma; 16.8% in the experiment with SK-MEL-28 melanoma; 78.3% with SK-MEL-2 melanoma; 59.4% in the experiment on EKVX NSCLC. Also, the growth was 4.69% (active) in the experiment on SN12C renal; -70.8% (active) in the experiment with UO-31 renal; 61.1% in the experiment with TK-10 renal; 49.9% with ACHN renal; 89.7% with A498 renal; 3.63% (active) with CCRF-CEM leukemia. In addition, the growth is 21% in the experiment on MOLT-4 leukemia and 1.27% (active) with SR leukemia.
For the compound `CN1C(=O)c2cc(Cl)nc3c(NC(=O)c4cccc(Cl)c4)c(Cl)c(NC(=O)c4cccc(Cl)c4)c1c23`, the growth with HCT-15 colon is -83.9% (active); in the experiment on HT29 colon, -57.7% (active); in the experiment with SNB-75 CNS, 75.3%; with SNB-19 CNS, 2.15% (active); with U251 CNS, -68.4% (active); with PC-3 prostate, -45.5% (active). In addition, the growth in the experiment with SK-MEL-5 melanoma was 4.57% (active); with UACC-62 melanoma, 6.83% (active); in the experiment with LOX IMVI melanoma, -65.1% (active); with SK-MEL-28 melanoma, -32.2% (active); in the experiment on SK-MEL-2 melanoma, -39% (active); in the experiment with EKVX NSCLC it was 27.4%. The growth in the experiment with SN12C renal is -43.2% (active); with UO-31 renal, -61.8% (active); with TK-10 renal, 39.9%; with ACHN renal it was -61.7% (active); in the experiment with A498 renal, 96.6%; in the experiment with CCRF-CEM leukemia it was 7.27% (active). For the same compound, the growth in the experiment with MOLT-4 leukemia is -19.9% (active); in the experiment with SR leukemia, -44.7% (active).
In the case of `C[C@H](Oc1cc(-c2cnn(C3CCNCC3)c2)cnc1N)c1c(Cl)ccc(F)c1Cl`, the growth with HCT-15 colon is 43.2%; in the experiment on HT29 colon, 12.4%; with SNB-75 CNS, 76.3%; in the experiment on SNB-19 CNS, 65.6%; with U251 CNS, 37.6%; with PC-3 prostate, 45.9%. For the same compound, the growth in the experiment on SK-MEL-5 melanoma is 59%; in the experiment with UACC-62 melanoma, 60.2%; with LOX IMVI melanoma it was 8.87% (active); with SK-MEL-28 melanoma, -46.5% (active); in the experiment on SK-MEL-2 melanoma it was 71.1%; in the experiment with EKVX NSCLC it was 79.6%. The growth with SN12C renal is 54.2%; in the experiment on UO-31 renal it was 61.7%; with TK-10 renal, 88.7%; with ACHN renal it was 75.6%; in the experiment on A498 renal it was 68%; with CCRF-CEM leukemia, 34.6%. For the same compound, the growth in the experiment with MOLT-4 leukemia was 14%; with SR leukemia, -22.1% (active).
For `C#C[C@@]1(O)[C@@H](CO)O[C@@H](n2cnc3c(-c4ccccc4)ncnc32)[C@@H]1O`, the growth in the experiment with HCT-15 colon is 98%; in the experiment with HT29 colon it was 101%; in the experiment on SNB-75 CNS, 85.7%; in the experiment on SNB-19 CNS, 112%; in the experiment with U251 CNS, 104%; in the experiment on PC-3 prostate it was 95.5%. Besides, the growth with SK-MEL-5 melanoma was 104%; in the experiment with UACC-62 melanoma, 108%; in the experiment with LOX IMVI melanoma, 94.6%; in the experiment on SK-MEL-28 melanoma, 111%; in the experiment with SK-MEL-2 melanoma it was 107%; with EKVX NSCLC, 97.7%. Also, the growth is 102% in the experiment with SN12C renal; 92.5% with UO-31 renal; 100% in the experiment with TK-10 renal; 115% in the experiment with ACHN renal; 106% in the experiment with A498 renal; 102% in the experiment on CCRF-CEM leukemia. Also, the figures for the growth in the experiment with MOLT-4 leukemia and with SR leukemia were 99.7% and 101%, respectively.
As for `C#C[C@@]1(O)[C@@H](CO)O[C@@H](n2cc(Br)c3c(N)ncnc32)[C@@H]1O`, the growth in the experiment with HCT-15 colon is 2.93% (active); with HT29 colon, 3.26% (active); with SNB-75 CNS, -36.2% (active); in the experiment with SNB-19 CNS, 2.58% (active); in the experiment on U251 CNS it was -12.4% (active); in the experiment with PC-3 prostate, -2.77% (active). The growth with SK-MEL-5 melanoma was 4.89% (active); in the experiment with UACC-62 melanoma, 15.1%; with LOX IMVI melanoma, -56.8% (active); with SK-MEL-28 melanoma, 58.2%; with SK-MEL-2 melanoma, -24.9% (active); in the experiment on EKVX NSCLC it was -23.8% (active). In addition, the growth in the experiment with SN12C renal is -1.98% (active); in the experiment on UO-31 renal it was -78.3% (active); with TK-10 renal, -0.297% (active); with ACHN renal, -5.98% (active); in the experiment with A498 renal, -78.9% (active); in the experiment on CCRF-CEM leukemia, 3.84% (active). Moreover, the growth in the experiment with MOLT-4 leukemia is -16.5% (active); in the experiment with SR leukemia it was -1.01% (active).
With `COc1cc(C(=O)Nc2cc(OC)c3ccn(C)c3c2)cc2c1C[C@]1(C)CC[C@@H](O)C(C)(C)[C@H]1O2`, the growth in the experiment with HCT-15 colon was 20.9%; in the experiment on HT29 colon, 5.58% (active); in the experiment with SNB-75 CNS, -9.5% (active); with SNB-19 CNS, 33.3%; in the experiment with U251 CNS it was 16.5%; in the experiment on PC-3 prostate, 3.01% (active). Moreover, the growth in the experiment on SK-MEL-5 melanoma is -34.8% (active); in the experiment on UACC-62 melanoma it was -8.05% (active); in the experiment with LOX IMVI melanoma it was -14.6% (active); in the experiment on SK-MEL-28 melanoma, 13.4%; in the experiment on SK-MEL-2 melanoma it was -7.94% (active); in the experiment on EKVX NSCLC, 33.5%. Besides, the growth in the experiment with SN12C renal is 46.8%; in the experiment on UO-31 renal it was -5.02% (active); in the experiment on TK-10 renal, 36.9%; with ACHN renal it was 18%; in the experiment on A498 renal, -23.1% (active); with CCRF-CEM leukemia it was 5.35% (active). The growth in the experiment on MOLT-4 leukemia was -8.72% (active); with SR leukemia it was 11.5%.
